Potency, outcome and activity change, positive = activation data for nine compounds are collected here from PubChem BioAssay (Tox21).

A number with no mark means an inactive call. Results filed as inconclusive are left out. Calls of active or inactive are those of the source. Unless noted, calls come from the whole dose curve; as a rule, active = well fitted curve in the direction sought with a large enough effect in the repeat runs; inconclusive = weak or mixed curves; inactive = no such curve, though single readings can be large; an effect the other way counts as inactive or inconclusive.

Experiment [1] can be described thus: qHTS assay to identify small molecule antagonists of the estrogen related receptor (ERR) signaling pathway from Tox21 library - cell viability counter screen (AID 1224834). Note: nearly all actives have a fitted effect of over 30% in size. The procedure, abridged: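 Cytotoxicity of test substances is gauged in the same ERR cells used for the antagonist screen, after 17.5 h of compound treatment at 37 C, by CellTiter-Fluor fluorescence measured after 30 min.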
On the technique in general: In qHTS, concentration-response curves come from the screen itself.

The target in experiment [2] is Luciferin 4-monooxygenase (Photinus pyralis) (UniProt P08659). Put plainly: qHTS assay to identify small molecule inhibitors of firefly luciferase (AID 1224835). Note: nearly all actives have a fitted effect of over 25% in size. Note: potency is the fitted concentration of half-maximal effect. In a few lines:
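Quantitative HTS format; KM concentrations of both substrates. Purified P. pyralis FLuc activity quantified from luminescence images.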

Experiment [3] can be described thus: qHTS assay to identify small molecule agonists of the constitutive androstane receptor (CAR) signaling pathway - cell viability counter screen (AID 1224836). Note: nearly all actives have a fitted effect of over 45% in size. In a few lines: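 Viability read-out: CellTiter-Fluor fluorescence after 23 h compound exposure at 37 C/5% CO2 in double-stable HepG2-CYP2B6-hCAR cells, with PK11195 present at 0.75 uM final; compounds tested in 15-point titration.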

A short description of experiment [4]: qHTS assay to identify small molecule antagonists of the constitutive androstane receptor (CAR) signaling pathway - cell viability counter screen (AID 1224837). Note: nearly all actives have a fitted effect of over 45% in size. In a few lines: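 Multiplexed cytotoxicity read-out for the CAR antagonist screen: double-stable HepG2-CYP2B6-hCAR cells co-treated with 50 nM CITCO (final) and compound over 15 concentrations, incubated 23 hr, then assessed by CellTiter-Fluor fluorescence.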

The target in experiment [5] is Nuclear receptor subfamily 1 group I member 3 (Homo sapiens) (UniProt Q14994). The experiment in a line: qHTS assay to identify small molecule antagonists of the constitutive androstane receptor (CAR) signaling pathway (AID 1224838). Note: nearly all actives have a fitted effect of over 40% in size. The procedure, abridged:
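Compounds were titrated across 15 concentrations onto HepG2 cells double-stably expressing hCAR and a CYP2B6-2.2kb reporter, together with 50 nM CITCO (final). After 24 h at 37 C, luciferase activity was measured by luminescence.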

Experiment [6] shares this target. Put plainly: qHTS assay to identify small molecule agonists of the constitutive androstane receptor (CAR) signaling pathway (AID 1224839).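 For activation: HepG2 cells stably carrying human CAR and a CYP2B6 luciferase reporter.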 Note: nearly all actives have a fitted effect of over 15% in size. Note: potency is the fitted concentration of half-maximal effect. The procedure, abridged:
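Luminescence read-out (ONE-Glo, 30 min, room temperature) from double-stable HepG2-CYP2B6-hCAR cells exposed 24 h to 15-point compound series in presence of 0.75 uM PK11195 final.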

Experiment [7] is described as follows: qHTS assay to identify small molecule antagonists of the estrogen related receptor signaling pathway with the pleiotropic PPARgamma coactivator (PGC) from Tox21 10K library - cell viability counter screen (AID 1224840; active = well fitted cell-killing curve with a large enough effect in the repeat runs, not every such curve was filed as active; note: nearly all actives have a fitted effect of over 40% in size). The procedure, abridged:
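Step one, plate 2,000 PGC/ERR cells per well; step two, incubate 6 h at 37 C/5% CO2; step three, pin-transfer compounds; step four, incubate 17.5 h; step five, add CellTiter-Fluor and read fluorescence after 30 min.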

The nature of experiment [8]: qHTS assay to identify small molecule agonists of the hypoxia (HIF-1) signaling pathway - cell viability counter screen (AID 1224844; calls by dose curve; note: nearly all actives have a fitted effect of over 50% in size). In a few lines:
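Tox21 10K compounds were added to HRE-bla ME-180 cells (0.5% dialyzed FBS) and incubated 17 hrs at 37C; ATP-based CellTiter-Glo luminescence then reported cell viability in the same wells.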

A short description of experiment [9]: qHTS assay to identify small molecule agonists of H2AX (AID 1224845; active = well fitted activation curve with a large enough effect in the signal ratio in the repeat runs, not every such curve was filed as active; the % refers to the signal ratio). In a few lines: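 Wild-type CHO-K1 cells plated overnight, then exposed 3 hr at 37C to compounds at 15 concentrations (0.76% DMSO). Lysed, then HTRF anti-pH2AX(S139)-cryptate/anti-H2AX-d2 detection after 24 hr at room temperature; emissions 665 and 620 nm.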
Experiment [10] can be described thus: qHTS assay to identify small molecule agonists of the hypoxia (HIF-1) signaling pathway (AID 1224846; active = well fitted activation curve with a large enough effect in the signal ratio in the repeat runs, not every such curve was filed as active; the % refers to the signal ratio). In a few lines:
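Steps: seed ME-180 HRE-bla cells (2,000/well, 0.5% dialyzed FBS); incubate 5 hrs at 37C; pin-transfer compounds or DMSO; incubate 17 hrs; add LiveBLAzer B/G substrate CCF4-AM; measure reporter activation by FRET.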

A short description of experiment [11]: qHTS RealTime-Glo MT Cell Viability Assay in HepG2 cells - 24 hour (AID 1224867). Note: nearly all actives have a fitted effect of over 50% in size. In a few lines:
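Tox21 10K library screened in qHTS format on HepG2 cells carrying RealTime-Glo reagents. Compounds were added after a 5 h preincubation, and the luminescent signal from continuous culture was measured repeatedly during 40 h treatment.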

Experiment [12] can be described thus: qHTS RealTime-Glo MT Cell Viability Assay in HEK293 cells - 32 hour (AID 1224868). Note: top concentration of the series differs between compounds; nearly all actives have a fitted effect of over 50% in size. In a few lines:
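Luminescence generated by NanoLuc from substrate produced by living HEK293 cells served as the viability signal. Each value reflects the reading at its stated time point during continuous 40 h compound exposure at 37 C.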

Experiment [13] can be described thus: A CellTox Green Cytotoxicity Assay to monitor cytotoxicity in HEK293 cells - 0 hour (AID 1224869). Note: nearly all actives have a fitted effect of over 50% in size. In a few lines:
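Cytotoxicity was tracked continuously in HEK293 cells by a DNA-binding dye excluded from viable cells. Compounds were transferred in DMSO 5 h after seeding; fluorescence was recorded at intervals up to 40 h.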

A short description of experiment [14]: qHTS RealTime-Glo MT Cell Viability Assay in HepG2 cells - 40 hour (AID 1224870). Note: nearly all actives have a fitted effect of over 50% in size. The procedure, abridged: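 HepG2 cells mixed with RealTime-Glo MT reagents (NanoLuc plus cell-permeant prosubstrate) were seeded at 600 cells/well, incubated 5 h at 37 C/5% CO2, then pinned with compounds in DMSO; nonlytic luminescence tracked viability during 40 h treatment.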

Experiment [15] is described as follows: qHTS assay to identify small molecule agonists of H2AX - cell viability counter screen (AID 1224847; calls by dose curve; note: top concentration of the series differs between compounds; nearly all actives have a fitted effect of over 30% in size). In a few lines: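 CHO-K1 wt, 1000 cells/well, o/n 37C; cpds 15 conc, 3 h 37C, 0.76% DMSO; CellTiter-Glo, 30 min RT, luminescence.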
In experiment [16] the target is Thyrotropin receptor (Homo sapiens) (UniProt P16473). The experiment in a line: qHTS assay to identify small molecule agonists of the thyroid stimulating hormone receptor (TSHR) signaling pathway (AID 1224843; calls by dose curve; note: nearly all actives have a fitted effect of over 45% in size). In a few lines:
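Cell line HEK293 with TSHR; density 800/well. Exposure 30 min RT. Readout HTRF cAMP (cAMP-d2/anti-cAMP-cryptate), 1 h RT before reading.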

A short description of experiment [17]: qHTS assay to identify small molecule antagonists of the estrogen related receptor (ERR) signaling pathway from Tox21 library (AID 1224848). Note: nearly all actives have a fitted effect of over 50% in size. The procedure, abridged: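 Screening used an ERR reporter line supplied by NTP, exposed for 18 h at 37 C to library compounds delivered in DMSO. Signal was luciferase luminescence developed with ONE-Glo at room temperature for 30 min.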

Experiment [18] in a line: qHTS assay to identify small molecule agonists of the estrogen related receptor (ERR) signaling pathway from Tox21 library (AID 1224849; calls by dose curve; note: nearly all actives have a fitted effect of over 15% in size). The settings on record: ERR reporter cell line, ONE-Glo luciferase, 18 h; at 92.4 µM (top of the series) unless noted. In a few lines:
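Agonist signal is luciferase luminescence from an ERR reporter cell line treated 18 h at 37 C with DMSO-dissolved compounds, read 30 min after ONE-Glo addition at room temperature.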
% is set by controls: 0 for no effect and ±100 for the full control effect.

Chain of Thyrotropin receptor (Homo sapiens) (P16473 whole entry, looked up): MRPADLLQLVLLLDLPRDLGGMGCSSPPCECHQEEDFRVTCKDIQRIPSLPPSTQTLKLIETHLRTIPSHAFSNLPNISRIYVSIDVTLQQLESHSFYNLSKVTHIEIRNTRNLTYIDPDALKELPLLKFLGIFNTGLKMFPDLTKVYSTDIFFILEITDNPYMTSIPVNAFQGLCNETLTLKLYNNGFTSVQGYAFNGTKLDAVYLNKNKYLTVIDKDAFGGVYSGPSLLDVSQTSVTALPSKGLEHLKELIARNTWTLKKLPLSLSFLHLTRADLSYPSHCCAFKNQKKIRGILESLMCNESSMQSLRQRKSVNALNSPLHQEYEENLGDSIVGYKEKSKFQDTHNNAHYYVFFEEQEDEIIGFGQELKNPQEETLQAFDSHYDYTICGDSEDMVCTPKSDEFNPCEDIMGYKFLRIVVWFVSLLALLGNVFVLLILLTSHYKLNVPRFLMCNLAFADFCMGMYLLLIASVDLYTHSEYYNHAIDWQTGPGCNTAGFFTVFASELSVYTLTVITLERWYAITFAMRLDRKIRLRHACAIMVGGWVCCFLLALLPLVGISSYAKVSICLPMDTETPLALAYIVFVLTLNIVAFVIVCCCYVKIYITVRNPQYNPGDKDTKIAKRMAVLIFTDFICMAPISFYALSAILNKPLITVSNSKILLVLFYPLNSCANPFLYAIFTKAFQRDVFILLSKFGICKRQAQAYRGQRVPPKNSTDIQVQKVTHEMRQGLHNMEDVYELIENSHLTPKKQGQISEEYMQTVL
Chain of Nuclear receptor subfamily 1 group I member 3 (Homo sapiens) (Q14994 whole entry, looked up): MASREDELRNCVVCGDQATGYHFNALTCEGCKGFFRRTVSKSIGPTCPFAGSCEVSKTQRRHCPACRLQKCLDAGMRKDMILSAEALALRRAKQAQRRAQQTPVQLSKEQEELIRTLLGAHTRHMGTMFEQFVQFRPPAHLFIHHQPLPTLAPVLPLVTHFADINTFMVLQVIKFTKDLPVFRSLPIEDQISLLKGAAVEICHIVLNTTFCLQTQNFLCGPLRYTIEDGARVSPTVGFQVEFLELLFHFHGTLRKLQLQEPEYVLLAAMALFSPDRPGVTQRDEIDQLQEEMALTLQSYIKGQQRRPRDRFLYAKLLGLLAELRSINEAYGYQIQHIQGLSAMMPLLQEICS
Chain of Luciferin 4-monooxygenase (Photinus pyralis) (P08659 whole entry, looked up): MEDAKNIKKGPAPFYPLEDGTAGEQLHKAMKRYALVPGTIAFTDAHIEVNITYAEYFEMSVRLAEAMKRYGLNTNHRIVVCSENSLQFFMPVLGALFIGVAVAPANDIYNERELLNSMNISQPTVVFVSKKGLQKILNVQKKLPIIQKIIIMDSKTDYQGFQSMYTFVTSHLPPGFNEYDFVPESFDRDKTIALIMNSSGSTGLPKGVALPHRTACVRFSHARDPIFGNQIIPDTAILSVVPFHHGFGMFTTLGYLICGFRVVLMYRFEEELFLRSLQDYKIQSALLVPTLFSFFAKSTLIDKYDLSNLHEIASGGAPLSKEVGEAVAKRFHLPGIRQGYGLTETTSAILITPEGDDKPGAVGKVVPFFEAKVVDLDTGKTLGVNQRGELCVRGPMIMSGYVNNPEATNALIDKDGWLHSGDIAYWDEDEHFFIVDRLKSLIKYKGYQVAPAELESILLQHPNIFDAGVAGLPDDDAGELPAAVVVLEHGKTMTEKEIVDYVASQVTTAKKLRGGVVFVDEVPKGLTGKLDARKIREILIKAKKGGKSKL

On to `CC(C)=CCC[C@](C)(O)[C@@H]1CC=C(C)CC1`, for which the Potency entry in experiment [1], in experiment [2], in experiment [3], in [4], in experiment [5] and in [6] was “inactive” each time. The Potency result in experiment [7], in experiment [8], in [9], in experiment [11], in [12] and in experiment [13] was “inactive” each time. Also, the Potency entry in experiment [14] was “inactive”. Moreover, the outcome in [10] was inactive.
`CCCCC(CC)COC(=O)COc1cc(Cl)c(Cl)cc1Cl` (stereo not drawn): the Potency result in experiment [1], in experiment [2], in [3], in experiment [4], in experiment [5] and in [6] was “inactive” each time. In addition, the Potency result in experiment [7], in experiment [8], in experiment [9], in experiment [15], in experiment [12] and in [13] was “inactive” throughout. Also, the Potency result in experiment [14] is “inactive”. Further, the outcome in experiment [10] was inactive.
As to `Nc1ccc2ccccc2c1S(=O)(=O)O`, the Potency result in [1], in [3], in experiment [4], in experiment [5], in [7] and in [16] was “inactive” in each case. Moreover, the Potency result in experiment [8], in experiment [9], in experiment [15], in experiment [11], in experiment [12] and in experiment [13] was “inactive” each time. Further, in experiment [14], the Potency entry is “inactive”. Besides, the Potency was 32.4 µM (active) in [2] and 22.1 µM (active) in experiment [6]. For the same compound, the result in experiment [10] was inactive.
For the compound `Cc1cc(S(=O)(=O)O)c(N)cc1Cl`, the Potency result in experiment [1], in experiment [2], in experiment [3], in [4], in [5] and in experiment [6] was “inactive” throughout. The Potency result in experiment [7], in [8], in experiment [9], in experiment [15], in [11] and in [12] was “inactive” each time. Besides, the Potency entry in experiment [13] is “inactive”. Besides, in experiment [10], the compound was classed as inactive.
With `CCN(CC)CCOc1ccc(Cc2ccccc2)cc1`, the Potency result in [1], in experiment [2], in experiment [3], in [4], in [5] and in experiment [6] was “inactive” in each case. Also, the Potency entry in experiment [7], in experiment [16], in experiment [8], in experiment [9], in experiment [15] and in experiment [11] was “inactive” each time. The Potency entry in [13] and in experiment [14] was “inactive” in each case. The result in experiment [10] was inactive.
With `CC(C)(C)C1CCCCC1=O` (stereo not drawn), the Potency entry in experiment [1], in [2], in [3], in experiment [4], in [5] and in experiment [6] was “inactive” in each case. In addition, the Potency entry in experiment [7], in experiment [8], in experiment [9], in [15], in experiment [11] and in experiment [12] was “inactive” in each case. In addition, in [13], the Potency entry is “inactive”. In addition, the compound was called inactive in experiment [10].
Turning to `FC(F)(F)C(Cl)(Cl)Cl`, the Potency entry in experiment [1], in experiment [2], in [3], in [4], in experiment [5] and in experiment [6] was “inactive” in each case. For the same compound, the Potency entry in experiment [7], in experiment [8], in experiment [9], in experiment [15], in [11] and in experiment [12] was “inactive” in each case. Besides, in experiment [13], the Potency entry was “inactive”. The compound was called inactive in experiment [10].
On to `CN1CCC[C@@H]1Cc1c[nH]c2ccc(CCS(=O)(=O)c3ccccc3)cc12`, for which the Potency entry in experiment [1], in [2], in [3], in experiment [4], in experiment [5] and in experiment [6] was “inactive” each time. In addition, the Potency entry in experiment [7], in [16], in [8], in experiment [9], in experiment [17] and in experiment [11] was “inactive” throughout. The Potency entry in experiment [12], in [13] and in experiment [14] was “inactive” in each case. Besides, in [10], the compound was called inactive. The activity change, positive = activation in [18] is -4.97% [at 42.5 µM].
With `C=Cc1ccccc1`, the Potency entry in experiment [1], in experiment [2], in experiment [3], in [4], in experiment [5] and in experiment [6] was “inactive” throughout. Further, the Potency result in [7], in experiment [8], in experiment [9], in experiment [15], in experiment [11] and in experiment [12] was “inactive” each time. For the same compound, the Potency result in [13] and in experiment [14] was “inactive” in each case. Also, in experiment [10], the call was inactive.
